Targets with a hit are over-represented here; the source holds about 6,500 in all. About 2% of all pairs of compound and target were hits. A number with no mark means an inactive call.
Compound: COC(=O)C#Cc1ccccc1 [methyl 3-phenylpropiolate]
Experiment: log2 ratio of iodoacetamide-alkyne labeling of the cysteine site, DMSO over compound (competition); higher = stronger covalent engagement of the cysteine by the compound, active = 1 or more
Conditions: 500 µM; treatment time 1 h; system: HEK293T cell lysate
In short: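 Reporter intensities give each cysteine's log2 competition ratio as the mean of control channels over the mean of compound channels. The samples were HEK293T lysate (2 mg/mL) given vehicle or electrophile (500 µM, 1 h, ambient temperature), then iodoacetamide alkyne (1 h), followed by click coupling to sCIP-TMT reagents, pooling, trypsin digestion overnight at 37 °C, streptavidin enrichment, acid elution, Orbitrap Eclipse LC-MS/MS with FAIMS and FragPipe quantification. Duplicate channels and three replicates were run, and cysteines quantified in only one replicate were discarded.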

Sequence of UniProt Q13190 (Q13190 whole entry): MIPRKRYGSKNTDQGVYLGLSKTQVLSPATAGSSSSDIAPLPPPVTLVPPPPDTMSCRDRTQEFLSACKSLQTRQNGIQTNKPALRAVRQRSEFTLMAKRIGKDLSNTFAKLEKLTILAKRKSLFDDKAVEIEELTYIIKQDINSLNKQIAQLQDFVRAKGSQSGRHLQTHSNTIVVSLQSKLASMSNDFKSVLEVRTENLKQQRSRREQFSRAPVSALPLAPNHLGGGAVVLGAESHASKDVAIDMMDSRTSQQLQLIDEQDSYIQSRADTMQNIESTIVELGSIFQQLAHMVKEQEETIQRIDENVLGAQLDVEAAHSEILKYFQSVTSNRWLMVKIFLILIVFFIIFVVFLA
Sequence of UniProt Q00765 (Q00765 whole entry): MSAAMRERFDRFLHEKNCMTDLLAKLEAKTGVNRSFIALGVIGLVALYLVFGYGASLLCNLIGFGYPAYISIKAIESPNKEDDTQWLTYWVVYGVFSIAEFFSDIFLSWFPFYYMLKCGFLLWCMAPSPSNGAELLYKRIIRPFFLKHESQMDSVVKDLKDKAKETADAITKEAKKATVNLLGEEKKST
Sequence of UniProt Q13642 (Q13642 whole entry, looked up): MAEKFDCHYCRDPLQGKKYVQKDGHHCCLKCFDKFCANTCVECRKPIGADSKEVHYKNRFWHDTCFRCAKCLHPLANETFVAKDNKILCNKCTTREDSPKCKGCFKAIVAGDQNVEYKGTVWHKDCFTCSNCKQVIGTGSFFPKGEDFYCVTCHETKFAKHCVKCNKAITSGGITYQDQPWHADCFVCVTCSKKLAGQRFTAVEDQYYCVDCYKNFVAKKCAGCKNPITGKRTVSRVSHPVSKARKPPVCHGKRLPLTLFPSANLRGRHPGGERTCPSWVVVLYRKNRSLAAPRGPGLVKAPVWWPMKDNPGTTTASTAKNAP
Sequence of UniProt Q15058 (Q15058 whole entry, looked up): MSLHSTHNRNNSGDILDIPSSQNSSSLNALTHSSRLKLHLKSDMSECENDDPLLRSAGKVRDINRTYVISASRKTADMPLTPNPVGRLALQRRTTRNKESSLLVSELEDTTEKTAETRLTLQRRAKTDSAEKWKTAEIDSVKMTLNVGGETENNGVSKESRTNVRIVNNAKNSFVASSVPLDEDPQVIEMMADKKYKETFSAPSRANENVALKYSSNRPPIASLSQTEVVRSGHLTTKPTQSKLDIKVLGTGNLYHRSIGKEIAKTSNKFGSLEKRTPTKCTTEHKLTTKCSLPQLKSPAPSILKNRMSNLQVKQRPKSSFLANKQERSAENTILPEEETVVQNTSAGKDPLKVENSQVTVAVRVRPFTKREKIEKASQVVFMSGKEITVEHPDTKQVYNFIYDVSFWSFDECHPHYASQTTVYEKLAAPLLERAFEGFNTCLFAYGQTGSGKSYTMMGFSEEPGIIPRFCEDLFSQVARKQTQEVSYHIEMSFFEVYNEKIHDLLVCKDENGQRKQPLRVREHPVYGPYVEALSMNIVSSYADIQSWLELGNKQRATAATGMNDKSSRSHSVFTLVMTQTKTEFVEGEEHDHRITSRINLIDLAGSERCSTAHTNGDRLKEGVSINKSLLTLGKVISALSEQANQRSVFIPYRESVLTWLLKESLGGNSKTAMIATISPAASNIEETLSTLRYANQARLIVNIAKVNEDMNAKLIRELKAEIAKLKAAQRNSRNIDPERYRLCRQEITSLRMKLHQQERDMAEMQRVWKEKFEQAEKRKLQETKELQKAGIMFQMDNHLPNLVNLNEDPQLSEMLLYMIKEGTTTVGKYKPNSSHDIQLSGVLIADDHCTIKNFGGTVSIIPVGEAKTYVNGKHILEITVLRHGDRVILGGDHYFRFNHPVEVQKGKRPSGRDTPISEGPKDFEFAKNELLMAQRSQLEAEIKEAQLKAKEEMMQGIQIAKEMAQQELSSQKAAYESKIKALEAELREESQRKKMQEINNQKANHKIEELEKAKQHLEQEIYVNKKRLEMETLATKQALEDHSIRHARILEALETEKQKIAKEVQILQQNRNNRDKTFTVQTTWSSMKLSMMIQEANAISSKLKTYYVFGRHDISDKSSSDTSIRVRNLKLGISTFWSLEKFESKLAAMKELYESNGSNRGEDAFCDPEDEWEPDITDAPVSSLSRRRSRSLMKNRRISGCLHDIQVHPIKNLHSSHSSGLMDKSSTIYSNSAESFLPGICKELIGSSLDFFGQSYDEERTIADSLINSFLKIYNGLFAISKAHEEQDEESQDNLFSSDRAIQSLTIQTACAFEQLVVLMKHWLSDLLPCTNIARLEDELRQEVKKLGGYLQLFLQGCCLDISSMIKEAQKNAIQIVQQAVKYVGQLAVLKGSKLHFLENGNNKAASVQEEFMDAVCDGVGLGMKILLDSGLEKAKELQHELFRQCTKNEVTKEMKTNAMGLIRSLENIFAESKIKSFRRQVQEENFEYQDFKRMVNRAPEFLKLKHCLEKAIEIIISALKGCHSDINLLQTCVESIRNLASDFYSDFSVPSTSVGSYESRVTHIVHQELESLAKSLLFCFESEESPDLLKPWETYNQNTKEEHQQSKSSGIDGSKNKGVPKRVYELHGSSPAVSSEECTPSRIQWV
Sequence of UniProt P55265 (P55265 whole entry, looked up): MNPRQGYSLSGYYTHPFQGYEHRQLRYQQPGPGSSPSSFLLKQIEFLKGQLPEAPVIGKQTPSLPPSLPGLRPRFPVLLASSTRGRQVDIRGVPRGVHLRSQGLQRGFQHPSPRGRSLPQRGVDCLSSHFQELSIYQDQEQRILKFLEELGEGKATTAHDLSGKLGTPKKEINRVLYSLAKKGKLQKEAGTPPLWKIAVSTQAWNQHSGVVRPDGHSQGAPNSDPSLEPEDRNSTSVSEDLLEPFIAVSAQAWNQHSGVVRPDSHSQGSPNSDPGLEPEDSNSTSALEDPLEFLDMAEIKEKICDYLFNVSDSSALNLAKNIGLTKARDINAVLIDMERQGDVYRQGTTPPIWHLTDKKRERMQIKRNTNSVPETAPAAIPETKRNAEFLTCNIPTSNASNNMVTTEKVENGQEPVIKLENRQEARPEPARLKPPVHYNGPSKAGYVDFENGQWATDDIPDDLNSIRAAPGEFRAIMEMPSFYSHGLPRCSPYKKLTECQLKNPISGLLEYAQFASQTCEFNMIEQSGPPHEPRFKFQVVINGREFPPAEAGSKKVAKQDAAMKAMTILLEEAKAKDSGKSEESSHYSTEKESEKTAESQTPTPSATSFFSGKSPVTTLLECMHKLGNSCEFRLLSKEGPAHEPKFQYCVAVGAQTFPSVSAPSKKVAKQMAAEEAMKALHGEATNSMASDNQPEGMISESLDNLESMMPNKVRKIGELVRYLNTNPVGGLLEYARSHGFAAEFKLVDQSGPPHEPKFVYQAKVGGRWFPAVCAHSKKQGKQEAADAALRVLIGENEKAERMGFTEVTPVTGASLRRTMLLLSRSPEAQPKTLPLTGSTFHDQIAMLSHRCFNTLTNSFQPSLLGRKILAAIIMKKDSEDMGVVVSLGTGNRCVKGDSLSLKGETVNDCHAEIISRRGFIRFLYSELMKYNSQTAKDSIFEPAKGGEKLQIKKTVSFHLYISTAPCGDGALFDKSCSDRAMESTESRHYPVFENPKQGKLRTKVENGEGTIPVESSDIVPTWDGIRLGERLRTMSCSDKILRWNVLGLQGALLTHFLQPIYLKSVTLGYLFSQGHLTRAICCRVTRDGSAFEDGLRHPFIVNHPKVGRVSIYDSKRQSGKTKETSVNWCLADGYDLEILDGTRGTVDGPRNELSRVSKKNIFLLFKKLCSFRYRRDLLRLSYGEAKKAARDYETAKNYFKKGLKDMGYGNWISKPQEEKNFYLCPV
Sequence of UniProt Q5JTD0 (Q5JTD0 whole entry, looked up): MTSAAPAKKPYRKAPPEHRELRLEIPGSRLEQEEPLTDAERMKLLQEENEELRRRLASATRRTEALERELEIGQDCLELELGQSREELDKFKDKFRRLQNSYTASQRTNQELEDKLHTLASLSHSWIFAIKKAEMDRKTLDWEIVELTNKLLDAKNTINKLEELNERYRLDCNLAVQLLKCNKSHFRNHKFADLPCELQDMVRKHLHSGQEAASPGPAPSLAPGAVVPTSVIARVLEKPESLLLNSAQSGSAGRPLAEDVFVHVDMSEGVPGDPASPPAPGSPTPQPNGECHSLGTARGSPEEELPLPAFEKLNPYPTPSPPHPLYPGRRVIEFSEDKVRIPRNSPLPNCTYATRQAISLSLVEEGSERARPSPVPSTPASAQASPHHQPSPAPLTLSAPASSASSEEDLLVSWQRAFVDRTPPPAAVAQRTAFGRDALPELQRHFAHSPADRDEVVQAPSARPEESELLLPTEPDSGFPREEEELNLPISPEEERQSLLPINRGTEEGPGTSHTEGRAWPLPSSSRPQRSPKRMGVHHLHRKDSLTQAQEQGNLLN
Sequence of UniProt Q14166 (Q14166 whole entry, looked up): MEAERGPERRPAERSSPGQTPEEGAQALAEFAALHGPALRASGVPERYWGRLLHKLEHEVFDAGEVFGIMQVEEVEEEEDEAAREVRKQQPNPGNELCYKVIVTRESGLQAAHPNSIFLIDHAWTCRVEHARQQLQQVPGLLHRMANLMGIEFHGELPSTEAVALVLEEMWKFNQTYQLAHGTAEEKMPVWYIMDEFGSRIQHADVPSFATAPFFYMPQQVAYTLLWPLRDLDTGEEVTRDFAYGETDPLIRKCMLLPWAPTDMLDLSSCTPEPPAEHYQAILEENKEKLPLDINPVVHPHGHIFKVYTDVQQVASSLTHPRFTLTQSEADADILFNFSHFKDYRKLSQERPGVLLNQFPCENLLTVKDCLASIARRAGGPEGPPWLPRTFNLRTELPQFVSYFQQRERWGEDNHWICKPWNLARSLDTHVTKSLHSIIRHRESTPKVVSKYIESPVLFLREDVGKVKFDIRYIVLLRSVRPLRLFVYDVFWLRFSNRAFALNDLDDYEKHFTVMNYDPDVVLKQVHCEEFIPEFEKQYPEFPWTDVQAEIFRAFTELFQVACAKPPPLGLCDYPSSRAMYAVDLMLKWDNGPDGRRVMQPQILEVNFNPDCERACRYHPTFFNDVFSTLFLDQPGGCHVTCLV

Target | log2 ratio of iodoacetamide-alkyne labeling
UniProt P78527_C3281 | 0.287
NUMA1 C375 (UniProt Q14980) | -0.109
CNBP C140 (UniProt P62633) | 0.134
TRIM28 C717 (UniProt Q13263) | -0.00982
UniProt P60891_C230 | 0.704
ADAR C392 (UniProt P55265) | 0.693
MRPS11 C186 (UniProt P82912) | 0.527
FHL1 C71 (UniProt Q13642) | 0.0627
TTLL12 C126 (UniProt Q14166) | -0.117
UniProt Q15042_C335 | 0.153
UniProt P78527_C4061 | 0.465
EIF2B5 C335 (UniProt Q13144) | 0.267
UniProt P60891_C41 | -0.0365
UniProt P61163_C222 | 0.293
BMS1 C725 (UniProt Q14692) | 1.27 (active)
TLE3 C528 (UniProt Q04726) | 1.34 (active)
PPA1 C274 (UniProt Q15181) | 0.425
MTA1 C512 (UniProt Q13330) | 0.481

Target | log2 ratio of iodoacetamide-alkyne labeling
PTPN13 C937 (UniProt Q12923) | 0.773
UniProt Q5H9R7_C467 | 0.103
NUBP1 C22 (UniProt P53384) | 2.24 (active)
BMS1 C895 (UniProt Q14692) | 0.11
BLM C704 (UniProt P54132) | 0.6
UniProt Q15042_C873 | 0.165
UniProt P62306_C66 | 0.0671
RPS27A C149 (UniProt P62979) | 0.251
UniProt Q13155_C23 | 1.24 (active)
UniProt Q15365_C118 | 1.72 (active)
KIF14 C442 (UniProt Q15058) | 0.0677
MARS C38 (UniProt P56192) | 0.14
NUBP1 C31 (UniProt P53384) | 0.626
TJAP1 C172 (UniProt Q5JTD0) | 0.251
PITRM1 C313 (UniProt Q5JRX3) | 0.195
STX5 C68 (UniProt Q13190) | 0.4
CNBP C6 (UniProt P62633) | 0.0447
REEP5 C18 (UniProt Q00765) | 0.482

From the supplement of paper PMC11006884
